# According to PubChem BioAssay (NCI):
# About 83,000 compounds went through this panel and 20% of them were active in at least one assay; those are over-represented in the sample as a whole.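 The test compound was applied at a single concentration to cells in 96-well plates for 48 hours, and percent growth was recorded.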 A number with no mark means an inactive call. Active and inactive are the calls of the source. The calls were made as follows: active = growth percent below 10; inactive = the rest.
# How the values were obtained:
# Assay in all cases: NCI-60 one-dose screen, 48 h (100 = growth as untreated, 0 = no growth, -100 = all killed)
# Details in all cases: 10 µM unless noted
# [1] = system: HCT-15 colon
# [2] = system: HT29 colon
# [3] = system: SNB-75 CNS
# [4] = system: SNB-19 CNS
# [5] = system: U251 CNS
# [6] = system: PC-3 prostate
# [7] = system: SK-MEL-5 melanoma
# [8] = system: UACC-62 melanoma
# [9] = system: LOX IMVI melanoma
# [10] = system: SK-MEL-28 melanoma
Compound,growth [1],growth [2],growth [3] [%],growth [4] [%],growth [5],growth [6],growth [7] [%],growth [8] [%],growth [9],growth [10]
CCN(CC)CCCC(C)Nc1c(C)cnc2cc(Cl)c(C)cc12 (centres undefined),86.8%,40%,95.5,99.9,84.7%,87.8%,90.2,109,81.2%,85.4%
CCCCCCCCCC[N+](C)(C)N,101%,85.4%,78.9,87.2,91.8%,62.4%,96.7,106,,110%
O=C(Nc1ccc(Cl)c(Cl)c1)O/N=C\c1c(Cl)ccc([N+](=O)[O-])c1Cl,-3.17% (active),-73% (active),16.9,49.5,3.06% (active),-8.42% (active),48.3,,-82.1% (active),-12.3% (active)
C=C(C)[C@@H]1CC[C@]2(COC(=O)c3ccccc3C(=O)O)CC[C@]3(C)[C@H](CC[C@@H]4[C@@]5(C)CCCNC(C)(C)[C@@H]5CC[C@]43C)[C@@H]12,58%,26.6%,75,71,44.8%,20.8%,46.2,,48.3%,74.4%
CC1(C)NCCC[C@]2(C)[C@H]3CC=C4[C@@H]5C[C@](C)(COC(=O)c6ccccc6C(=O)O)CC[C@]5(C)CC[C@@]4(C)[C@]3(C)CC[C@@H]12,43.8%,9.9% (active),74.7,68.9,41.1%,43.1%,77.5,,54.4%,93.4%
OC(c1ccccc1)(c1ccccc1)C(F)(F)F,107%,103%,111,113,109%,88.4%,109,,105%,
CCCCCCCCCC(C)NC(=O)CCl (centres undefined),89.6%,114%,69.8,86.5,82.1%,94.5%,97.5,93.4,47.9%,95.3%
